The values that follow come from PubChem BioAssay (Tox21).

Experiment [1] in a line: qHTS RealTime-Glo MT Cell Viability Assay in HEK293 cells - 16 hour (AID 1224872). Also: nearly all actives have a fitted effect of over 50% in size. An outline of the steps:
(§1)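 HEK293 cells seeded with NanoLuc/prosubstrate reagent, rested 5 h at 37 C, then dosed and kept at 37 C up to 40 h. Nonlytic real-time luminescence from viable cells read at 0, 8, 16, 24, 32 and 40 h.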
A general note: Quantitative high-throughput screening tests each substance at several concentrations.

The nature of experiment [2]: qHTS RealTime-Glo MT Cell Viability Assay in HepG2 cells - 8 hour (AID 1224873). Also: nearly all actives have a fitted effect of over 55% in size. In outline:
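HepG2 cells (600/well) mixed with RealTime-Glo MT reagent, settled 5 h at 37 C/5% CO2 before compound addition. Nonlytic NanoLuc luminescence from viable-cell prosubstrate reduction read repeatedly during 40 h treatment at 37 C.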

Experiment [3] is described as follows: A CellTox Green Cytotoxicity Assay to monitor cytotoxicity in HEK293 cells - 24 hour (AID 1224875). Also: nearly all actives have a fitted effect of over 45% in size. An outline of the steps:
(§2)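 Each value comes from one timepoint of a single continuous run in which HEK293 cells with CellTox Green were exposed to compound for up to 40 h at 37 C, dye fluorescence rising with cell death.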

Experiment [4] can be described thus: A CellTox Green Cytotoxicity Assay to monitor cytotoxicity in HepG2 cells - 16 hour (AID 1224876). Also: nearly all actives have a fitted effect of over 45% in size. In outline: (§3)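 Continuous culture of HepG2 cells with a membrane-impermeant DNA dye; rising fluorescence marks dead cells. Compound exposure lasted up to 40 h at 37 C, with reads every 8 h from 0 h.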
Experiment [5] in a line: qHTS RealTime-Glo MT Cell Viability Assay in HepG2 cells - 32 hour (AID 1224877). Also: nearly all actives have a fitted effect of over 55% in size. An outline of the steps:
(§4)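 HepG2 cells (600/well) were dispensed with RealTime-Glo reagents, incubated 5 h at 37 °C, then treated with compounds in DMSO for up to 40 h. Nonlytic NanoLuc luminescence reflecting viable cells was read at each stated time point.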

A short description of experiment [6]: A CellTox Green Cytotoxicity Assay to monitor cytotoxicity in HepG2 cells - 24 hour (AID 1224878). Also: nearly all actives have a fitted effect of over 45% in size. An outline of the steps: as §3
A short description of experiment [7]: A CellTox Green Cytotoxicity Assay to monitor cytotoxicity in HepG2 cells - 40 hour (AID 1224879). Also: nearly all actives have a fitted effect of over 40% in size. In outline: as §3
Experiment [8] can be described thus: A CellTox Green Cytotoxicity Assay to monitor cytotoxicity in HEK293 cells - 32 hour (AID 1224881). Also: nearly all actives have a fitted effect of over 40% in size. An outline of the steps:
as §2

A short description of experiment [9]: A CellTox Green Cytotoxicity Assay to monitor cytotoxicity in HepG2 cells - 0 hour (AID 1224882). Also: nearly all actives have a fitted effect of over 35% in size. In outline:
as §3

A short description of experiment [10]: A CellTox Green Cytotoxicity Assay to monitor cytotoxicity in HepG2 cells - 32 hour (AID 1224883). Also: nearly all actives have a fitted effect of over 50% in size. An outline of the steps: as §3
Experiment [11] is described as follows: A CellTox Green Cytotoxicity Assay to monitor cytotoxicity in HEK293 cells - 8 hour (AID 1224884). Also: nearly all actives have a fitted effect of over 35% in size. In outline: as §2
Experiment [12] is described as follows: qHTS RealTime-Glo MT Cell Viability Assay in HepG2 cells - 16 hour (AID 1224885). Also: nearly all actives have a fitted effect of over 50% in size. In outline:
as §4

Experiment [13] is described as follows: qHTS RealTime-Glo MT Cell Viability Assay in HEK293 cells - 24 hour (AID 1224886). Also: nearly all actives have a fitted effect of over 50% in size. In outline: as §1
A short description of experiment [14]: A CellTox Green Cytotoxicity Assay to monitor cytotoxicity in HEK293 cells - 16 hour (AID 1224888). Also: nearly all actives have a fitted effect of over 35% in size. An outline of the steps: as §2
Experiment [15] can be described thus: A CellTox Green Cytotoxicity Assay to monitor cytotoxicity in HepG2 cells - 8 hour (AID 1224890). Also: nearly all actives have a fitted effect of over 45% in size. In outline: as §3
Experiment [16] can be described thus: qHTS assay to identify small molecule antagonists of the estrogen receptor alpha (ER-alpha) signaling pathway using the BG1 cell line in the presence of 0.1 nM 17-beta-estradiol - cell viability counter screen (AID 1259241). Also: nearly all actives have a fitted effect of over 40% in size. An outline of the steps:
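Measures cytotoxicity alongside the ER-alpha antagonist readout: VM7Luc4E2 cells, charcoal-stripped serum, 0.1 nM 17beta-estradiol final, 22 hr compound incubation at 37C, CellTiter-Fluor fluorescence.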

A short description of experiment [17]: qHTS RealTime-Glo MT Cell Viability Assay in HEK293 cells - 40 hour (AID 1224874). Also: nearly all actives have a fitted effect of over 50% in size. The following applies: RealTime-Glo luminescence; max response: hits give low values. In outline:
(§5)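 qHTS format; HEK293 cells with NanoLuc/prosubstrate reagent, 37 C/5% CO2 for 5 h pre-dosing; compounds 23 nL in DMSO; luminescence at each time point reflects viable cells.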

The nature of experiment [18]: qHTS RealTime-Glo MT Cell Viability Assay in HEK293 cells - 0 hour (AID 1224880). Also: nearly all actives have a fitted effect of over 45% in size. An outline of the steps: as §5
Experiment [19] in a line: qHTS RealTime-Glo MT Cell Viability Assay in HepG2 cells - 0 hour (AID 1224889). Also: nearly all actives have a fitted effect of over 50% in size. In outline: as §4
The nature of experiment [20]: qHTS RealTime-Glo MT Cell Viability Assay in HEK293 cells - 8 hour (AID 1224887). Also: nearly all actives have a fitted effect of over 50% in size. In outline: as §5

The structures appear in SMILES notation. “And” between values parts separate entries of the source, which are not always exact repeats. Equal values may be shown once. Inconclusive results are not listed. The source made the active and inactive calls. Calls follow the shape of the dose curve; as a rule, active = well fitted curve in the direction sought with a large enough effect in the repeat runs; inconclusive = weak or mixed curves; inactive = no such curve, though single readings can be large; an effect the other way counts as inactive or inconclusive.
Potency is read from the fitted curve at half-maximal effect.

On to `[Cl][Bi]([Cl])([c]1ccccc1)([c]1ccccc1)[c]1ccccc1`, for which the Potency was 4.87 µM (active) in experiment [1]; 10.9 µM (active) in [2]; 27.4 µM (active) in [3]; 10.9 µM (active) in [4]; 6.88 µM (active) in [5]; 7.71 µM (active) in [6]. Besides, the Potency in experiment [7] was 4.87 µM (active); in experiment [8], 24.4 µM (active); in experiment [10] it was 6.13 µM (active); in experiment [11], 43.4 µM (active); in experiment [12] it was 7.71 µM (active); in experiment [13], 3.07 µM (active). Besides, the Potency in experiment [14] is 43.4 µM (active); in experiment [15], 15.4 µM (active); in [16], 12.1 µM (active). Further, in experiment [9], the Potency result was “inactive”.

In the case of `Cc1cc(CCN2CCN(c3nsc4ccccc34)CC2)cc2c1NC(=O)CC2(C)C`, the Potency in experiment [1] was 13.8 µM (active); in [17], 6.92 µM (active); in [3], 49 µM (active); in experiment [5], 54.9 µM (active); in experiment [8], 49 µM (active); in experiment [12] it was 54.9 µM (active). The Potency in experiment [13] is 6.92 µM (active); in experiment [14] it was 49 µM (active); in experiment [16], 34.4 µM (active). Besides, the Potency entry in experiment [18], in experiment [9], in experiment [19] and in experiment [15] was “inactive” throughout.

Consider `CSc1ccc2c(c1)C(N1CCN(C)CC1)Cc1ccccc1S2` (stereo unspecified), for which the Potency entry in [1], in experiment [2], in [9], in [11], in experiment [20] and in [14] was “inactive” in each case. Further, the Potency in experiment [4] was 26.8 µM (active); in experiment [5], 23.9 µM (active); in [6], 23.9 µM (active); in [7] it was 23.9 µM (active); in experiment [10] it was 23.9 µM (active).

In the case of `C=CC(=O)OCCn1c(=O)n(CCOC(=O)C=C)c(=O)n(CCOC(=O)C=C)c1=O`, the Potency in [1] is 11 µM (active); in experiment [17], 11 µM (active); in [3], 49 µM (active); in experiment [4], 49 µM (active); in [5], 24.5 µM (active); in experiment [6], 49 µM (active). Moreover, the Potency in [7] was 21.9 µM (active); in [8], 34.7 µM (active); in experiment [12], 15.5 µM (active); in experiment [13] it was 11 µM (active); in [16], 48.6 µM (active). In addition, the Potency result in [18], in experiment [9], in experiment [11], in [20], in experiment [14] and in experiment [15] was “inactive” in each case.

On to `Cc1cc(O)c2ccccc2c1O`, for which the Potency was 7.56 µM (active) in [1]; 10.7 µM (active) in [2]; 9.52 µM (active) in experiment [3]; 13.4 µM (active) in experiment [4]; 13.4 µM (active) in experiment [5]; 13.4 µM (active) in [6]. Also, the Potency in experiment [7] is 13.4 µM (active); in experiment [8], 9.52 µM (active); in experiment [10], 13.4 µM (active); in [11], 9.52 µM (active); in [12] it was 13.4 µM (active); in [13], 7.56 µM (active). Moreover, the values for the Potency in experiment [20], in [14] and in experiment [15] were 5.35 µM (active), 9.52 µM (active) and 21.3 µM (active), respectively. Moreover, in experiment [9], the Potency entry is “inactive”.

With `CS(=O)(=O)CCNCc1ccc(-c2ccc3ncnc(Nc4ccc(OCc5cccc(F)c5)c(Cl)c4)c3c2)o1`, the Potency is 19 µM (active) in experiment [1]; 23.9 µM (active) in experiment [2]; 0.674 µM (active) in [18]; 21.3 µM (active) in [12]; 21.3 µM (active) in experiment [13]; 21.3 µM (active) in experiment [20]. In addition, the Potency in experiment [19] is 8.49 µM (active). The Potency result in experiment [3], in experiment [4], in experiment [8], in [9], in experiment [11] and in experiment [14] was “inactive” in each case. The Potency result in experiment [15] was “inactive”.

In the case of `CC1=NC(C)OC1C` (stereo unspecified), the Potency result in [1], in experiment [2], in [3], in [4], in [5] and in experiment [6] was “inactive” throughout. Further, the Potency result in experiment [7], in experiment [18], in [9], in experiment [10], in experiment [11] and in experiment [12] was “inactive” in each case. For the same molecule, the Potency result in experiment [20], in experiment [14], in experiment [19], in experiment [15] and in experiment [16] was “inactive” each time.

On to `N=C1C=CC(=C(c2ccc(N)cc2)c2ccc(N)cc2)C=C1`, for which the Potency in experiment [1] is 3.09 µM (active); in experiment [17], 1.95 µM (active); in experiment [5], 24.5 µM (active); in [13], 3.47 µM (active); in experiment [16], 30.6 µM (active). Besides, the Potency result in experiment [3], in [4], in experiment [6], in experiment [7], in experiment [18] and in experiment [8] was “inactive” throughout. The Potency result in experiment [9], in [10], in experiment [14] and in [15] was “inactive” each time.

As for `O=C(c1ccc(F)cc1)C1CCN(CCn2c(=O)[nH]c3ccccc3c2=O)CC1`, the values for the Potency in experiment [1], in experiment [13] and in experiment [20] were 8.49 µM (active), 9.52 µM (active) and 9.52 µM (active), respectively. Also, the Potency entry in experiment [2], in [3], in experiment [4], in experiment [5], in experiment [6] and in experiment [18] was “inactive” each time. Besides, the Potency result in [8], in experiment [10], in experiment [11], in experiment [12], in [14] and in [16] was “inactive” throughout.

On to `O=[N+]([O-])c1cc(Cl)c(Cl)c(Cl)c1Cl`, for which the Potency result in experiment [1], in experiment [2], in experiment [4], in experiment [5], in experiment [18] and in experiment [9] was “inactive” in each case. Further, the Potency entry in experiment [12], in [13], in experiment [14], in experiment [19] and in experiment [15] was “inactive” throughout. Also, the Potency in [16] was 68.3 µM (active).

With `O=C(O)c1cc(O)c2c(c1)C(=O)c1cccc(O)c1C2=O`, the Potency entry in experiment [1], in [2], in experiment [3], in experiment [4], in experiment [5] and in experiment [6] was “inactive” each time. Further, the Potency entry in [7], in experiment [18], in experiment [9], in experiment [10], in experiment [11] and in [12] was “inactive” each time. The Potency result in [13], in experiment [14], in experiment [19] and in experiment [15] was “inactive” each time.

With `CC(C)(C)CC(C)(C)c1ccc(OCCOCC[N+](C)(C)Cc2ccccc2)cc1`, the Potency in [1] is 24.5 µM (active) and 21.3 µM (active); in experiment [4] it was 48.9 µM (active) and 19 µM (active); in experiment [5], 34.6 µM (active) and 9.52 µM (active); in experiment [6], 38.9 µM (active) and 15.1 µM (active); in experiment [7], 24.5 µM (active) and 10.7 µM (active); in [8], 38.9 µM (active) and 21.3 µM (active). Further, the Potency was 27.5 µM (active) and 15.1 µM (active) in experiment [10]; 54.9 µM (active) and 21.3 µM (active) in [12]; 19.5 µM (active) and 9.52 µM (active) in experiment [13]; 48.9 µM (active) and 26.8 µM (active) in experiment [14]; 26.8 µM (active) in experiment [15]. Further, the Potency entry in experiment [9] and in [16] was “inactive” each time.

As for `Nc1ccc2c3c(cccc13)-c1ccccc1-2`, the Potency entry in [2], in [5], in experiment [18] and in experiment [12] was “inactive” each time. For the same molecule, the Potency in [17] is 27.8 µM (active); in [3], 44.1 µM (active); in experiment [4] it was 39.3 µM (active); in [6] it was 44.1 µM (active); in experiment [7] it was 44.1 µM (active); in experiment [8] it was 44.1 µM (active). The Potency in [9] was 24.8 µM (active); in [10] it was 44.1 µM (active); in experiment [11], 44.1 µM (active); in experiment [13], 24.8 µM (active); in experiment [14] it was 44.1 µM (active); in [15] it was 39.3 µM (active).
